These results are taken from PubChem BioAssay (NCATS).

Several values for one entry are separate records, joined by “and”; a condition that tells them apart may be missing. Identical values can stand only once. A number with no mark means an inactive call. No rule for the calls is given here.
Also: 0% is about no effect.

The target in the first assay is Nuclear receptor subfamily 1 group I member 2 (Rattus norvegicus) (UniProt Q9R1A7). As to the kind of experiment: qHTS assay for small molecule activators of the rat pregnane X receptor (rPXR) signaling pathway (AID 651751). The following applies: rPXR reporter cells, luciferase (One-Glo), 24 h. A general note: Quantitative high-throughput screening tests each substance at several concentrations.
Sequence of Nuclear receptor subfamily 1 group I member 2 (Rattus norvegicus) (Q9R1A7 whole entry, looked up): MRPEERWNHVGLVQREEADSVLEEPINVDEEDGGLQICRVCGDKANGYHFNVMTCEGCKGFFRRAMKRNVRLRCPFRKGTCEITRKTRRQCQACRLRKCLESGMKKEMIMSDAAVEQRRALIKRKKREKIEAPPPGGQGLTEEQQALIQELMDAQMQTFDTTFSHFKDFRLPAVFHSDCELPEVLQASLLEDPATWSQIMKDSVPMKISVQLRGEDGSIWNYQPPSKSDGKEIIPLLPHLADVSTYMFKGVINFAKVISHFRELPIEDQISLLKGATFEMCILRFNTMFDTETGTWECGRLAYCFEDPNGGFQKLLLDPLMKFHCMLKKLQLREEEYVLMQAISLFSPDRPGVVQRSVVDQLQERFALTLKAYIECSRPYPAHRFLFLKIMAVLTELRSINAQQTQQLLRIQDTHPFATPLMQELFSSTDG
As for `COP(=S)(OC)Oc1ccc(Sc2ccc(OP(=S)(OC)OC)cc2)cc1`, the max response is 1.29%.
Consider `O=C(CCl)c1ccc(Cl)cc1Cl`, for which the max response is -0.907%.
Consider `CC[n+]1c(-c2ccccc2)c2cc(N)ccc2c2ccc(N)cc21`, for which the max response is -4.84%.
On to `N#Cc1nn(-c2c(Cl)cc(C(F)(F)F)cc2Cl)c(N)c1S(=O)C(F)(F)F` (stereo not given), for which the max response was -15%.
`CCCCCCCCC(=O)NCc1ccc(O)c(OC)c1`: the max response is 2.01%.
For the compound `C[C@H]1C(=O)O[C@@H]2CCN3CC=C(COC(=O)[C@](C)(O)[C@]1(C)O)[C@H]23`, the max response is 0.678%.
For the compound `Cc1ccc(N=CN(C)C=Nc2ccc(C)cc2C)c(C)c1`, the max response is 4.54%.
With `O=c1n(Cl)c(=O)n(Cl)c(=O)n1Cl`, the max response was -5.15%.
Turning to `COP(=O)(OC)C(O)C(Cl)(Cl)Cl` (stereo not given), the max response was 3.3%.
For the compound `CCCCCCCCCCCC[N+](C)(C)CCOc1ccccc1`, the max response is -13.8%.
In the case of `Oc1c(Br)cc(Br)cc1Br`, the max response is 8.69% and -3.29%.
Consider `COCC(=O)N(c1c(C)cccc1C)C(C)C(=O)OC` (stereo not given), for which the max response is 3.13%.
The same measure, in the same setting: next, `CNC(=O)Oc1cccc2ccccc12`: 5.05% and 2.44%; `CCNc1nc(Cl)nc(NCC)n1`: -3.28%.
Regarding `O=C(NC(=O)c1c(F)cccc1F)Nc1cc(Cl)c(OC(F)(F)C(F)C(F)(F)F)cc1Cl` (stereo not given), the max response is 0.749%.
`CCOP(=S)(OCC)O/N=C(\C#N)c1ccccc1`: the max response is -0.568%.

Test system in the next assay: not listed separately
The experiment in a line: qHTS assay for small molecule activators of the human pregnane X receptor (PXR) signaling pathway (AID 720659). The following applies: DPX-2 HepG2 CYP3A4-luciferase, 24 h; series mostly up to 92.3 µM; activation: at the top concentration.
For the compound `CCC(=O)O[C@H]1CC[C@H]2[C@@H]3CCC4=CC(=O)CC[C@]4(C)[C@H]3CC[C@]12C`, the “activation” value is 20.8%.
On the same count and under the same terms, next, `COP(=S)(OC)Oc1ccc(Sc2ccc(OP(=S)(OC)OC)cc2)cc1`: 0%; `O=C(CCl)c1ccc(Cl)cc1Cl`: 5.47%.
Still for that read-out and setting: the figure for `CC[n+]1c(-c2ccccc2)c2cc(N)ccc2c2ccc(N)cc21` is -8.2%.
For `CCCCCCCCC(=O)NCc1ccc(O)c(OC)c1`, the “activation” value is 1.01%.
In the case of `C[C@H]1C(=O)O[C@@H]2CCN3CC=C(COC(=O)[C@](C)(O)[C@]1(C)O)[C@H]23`, the “activation” value is 6.67%.
Turning to `Cc1ccc(N=CN(C)C=Nc2ccc(C)cc2C)c(C)c1`, the “activation” value is 0%.
Turning to `O=c1n(Cl)c(=O)n(Cl)c(=O)n1Cl`, the “activation” value was 7.91%.
As to `CCNc1nc(Cl)nc(NCC)n1`, the “activation” value is 2.41%.
